Sampled rows, rich in hits. Any-hit rate of the full collection: about 4.1%.
TROY signal inh = blocks TROY-dependent signaling in reporter cells; Q293 LMP1-TROYcd NF-kB luciferase reporter, 4 h; inhibition, % at 10 µM; actives 0.98% (n = 360,000); AID 1347056;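 active = compounds whose plate-normalised and pattern-corrected inhibition of the luciferase reporter signal at the single screening dose is 50% or more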
Shn3 inh set2 = Schnurri-3 reporter inhibition in Clone20 osteoblasts. Clone20 osteoblast Shn3 3'UTR firefly luciferase, 24 h. inhibition, % at 12.5 µM. actives 0.52% (n = 360,000);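 active = mean inhibition of at least 75% with every replicate also reaching 75%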;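 also: 0% = median of neutral control wells and 100% = pilot-screen positive control compound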
Peg3 prom inh = Peg3 promoter activity inhibition; AID 588405; HeLa PEG-Prom luciferase reporter, luminescence, overnight; actives 1.7% (n = 360,000); inhibition, % at 20 µM;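 active = inhibition of at least 50% at 20 µM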
TWEAK-Fn14 inh = inhibitors of TWEAK-Fn14 interaction signaling; TWEAK-stimulated Fn14 reporter cells, luciferase luminescence, 8 h; actives 2% (n = 360,000); AID 1159606; inhibition, % at 10 µM; in the data active = inhibition above about 50%
MITF TRPM1 inh = inhibitors of MITF-driven TRPM1 promoter in melanoma cells. actives 0.83% (n = 330,000). AID 488899. SK-MEL-5 TRPM1 promoter luciferase, 24 h. inhibition, % at 12.5 µM;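 active = mean inhibition across replicates of 60% or more, whatever share of single replicates reaches that level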
LMP1 NFkB inh = reduces LMP1-driven NF-kappaB luciferase signal; actives 0.69% (n = 350,000); LMP1-induced NF-kappaB luciferase reporter cells, luminescence; inhibition, % at 12.5 µM; in the data active = inhibition above about 41%;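 also: 0% = neutral control wells and 100% = reference inhibitor control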
* hit, by the source's call; ? = inconclusive; . = no result given.

SMILES	TROY signal inh	Shn3 inh set2	Peg3 prom inh	TWEAK-Fn14 inh	MITF TRPM1 inh	LMP1 NFkB inh
Cc1sc(NC(=O)c2sc3nc4c(C)cccc4cc3c2N)c(C#N)c1C	10	21	-3	16	-42	-42
Cc1cccc(C)c1NC(=O)CN(C)C(=O)CN1C(=O)NC2(CCCC2)C1=O	-13	-24	10	3	-1	1
N#CC(=C(O)COC(=O)CCC1CCCCC1)c1nc2ccccc2[nH]1	-9	-5	37	6	5	-4
CC(=O)Nc1ccc(OCC(O)CNC(C)C)cc1 (stereo not drawn)	-4	-15	0	9	10	51*
Cc1ccc2nc(-c3ccc(NC(=O)COC(=O)c4ccc(Br)o4)cc3)sc2c1	7	33	3	59*	-9	7
Cc1ccc(S(=O)(=O)N2CCCCC2)cc1NS(=O)(=O)c1ccccc1F	-1	95*	0	-6	6	7
COc1cccc(-c2ccccc2C2=CC(=O)CC(C)(C)C2=O)c1	-8	7	21	0	.	3
Cc1cccc(/C=C/C(=O)c2ccc([N+](=O)[O-])o2)c1	23	22	101*	61*	.	-89
O=C(N/N=C/c1ccc2c(c1)OCO2)c1ccccn1	39	-2	-13	76*	3	27
O=c1cc(-c2ccccc2Cl)oc2cccc(O)c12	-52	-55	-76	8	7	10
CCCCC(=O)Nc1nnc(C)s1	-6	-19	2	8	-3	-4
O=C(O)c1sccc1SCc1ccc(Cl)c(Cl)c1	-31	-4	-30	-6	-1	0
Cc1nn(C2CCS(=O)(=O)C2)c(Cl)c1/C=C/C(=O)OCC(=O)c1cc(C)n(-c2ccc(F)cc2)c1C (stereo not drawn)	42	66	-2	59*	17	27
COc1ccc(-n2nc(C#N)c(Cl)cc2=O)cc1	61*	37	104*	96*	100*	-8
CCN(CC(=O)Nc1c(F)cccc1F)C(=O)CCC(=O)c1ccc(C)cc1	1	11	-10	6	-2	-1
CN(C)CCCN(C(=O)c1cc(Cl)sc1Cl)c1nc2cc3c(cc2s1)OCO3	-117	-15	-37	-43	11	-13
COC(=O)c1cscc1S(=O)(=O)Cc1ccccc1	-2	5	0	23	-8	-1
CCn1c(=O)c(C(=O)NCc2ccc(F)cc2)c(O)c2ccccc21	7	14	8	-11	12	-1
O=C(CCN1C(=O)C2CCCCC2C1=O)Nc1nc2c(F)cc(F)cc2s1 (stereo not drawn)	-12	-82	-279	2	-91	-24
CC[N+](C)(C)Cc1ccccc1Br	5	3	2	-14	0	83*
O=C(COc1cccnc1[N+](=O)[O-])Nc1cccc2ccccc12	0	-9	7	-1	18	6
Cc1ccc2c(c1)N(CCCC(=O)NCCCN1CCCCC1)C(=O)CO2	-7	-6	12	64*	.	1
COc1ccc(NC(=O)Cn2nnc(C(=O)NCc3ccccc3)c2N)c(OC)c1	12	4	19	-1	-3	64*
Cc1c(N=Cc2cc(Br)cc(Br)c2O)cccc1C(=O)O	-6	-3	8	9	-9	68*
Clc1ccc(-c2nc(/C=N/N3CCOCC3)c3ccccn23)cc1	-34	-25	5	12	9	3
SMILES	TROY signal inh	Shn3 inh set2	Peg3 prom inh	TWEAK-Fn14 inh	MITF TRPM1 inh	LMP1 NFkB inh
CCN(CC)CCCNC(=O)CSc1nc(-c2ccc(F)cc2)cc(C(F)(F)F)n1	-12	5	8	-5	-10	-3
O=C(NCCc1ccc(Cl)cc1)C12CC3CC(CC(O)(C3)C1)C2	-12	-10	-49	-3	-18	58*
CC(C)c1nnc(NC(=O)C2CCN(C(=O)Nc3ccc(Cl)cc3)CC2)s1	-22	-4	-59	6	-3	-2
CC(C)c1nc2sc3c(NCc4ccco4)ncnc3c2c2c1COC(C)(C)C2	.	19	27	52*	-1	0
COc1ccc(/C=C/C(=O)NC(=S)NNC(=O)c2cccnc2)cc1	-10	-5	12	15	-3	-8
C=CC[C@]12CCc3ccccc3C1N(c1ccc(C(=O)OCC)cc1)C2=O (stereo partly drawn)	-15	26	1	-36	-11	1
Cc1ccc(Sc2ccc(/C=C3/C(=O)NN(c4ccccc4)C3=O)o2)cc1	-12	12	-2	89*	-3	2
Cc1sc2ncnc(NC3CCN(Cc4ccccc4)CC3)c2c1C	31	88*	12	16	-1	-7
COc1cccc(-c2nc3ccc(C(=O)N4CCCC(O)C4)cc3o2)c1 (stereo not drawn)	-45	-74	-204	7	-53	-16
CC1(C(=O)NS(=O)(=O)Cc2ccccc2C(F)(F)F)CCN1C(=O)c1cccc(F)c1 (stereo not drawn)	-3	10	1	-36	.	.
Cc1ccc(NC(=O)c2ccccc2NS(=O)(=O)c2ccc(Cl)s2)cc1	45	51	39	58*	12	-5
O=C(Nc1nnc(C2CC2)s1)c1ccc(Cl)c(S(=O)(=O)N2CCc3ccccc3C2)c1	56*	-4	8	50	-1	5
Cc1cccc(C(=O)OCC(=O)c2ccc3c(c2)OCCO3)c1O	54*	-109	-296	13	-59	-18
COc1ccc(Sc2ccc(-c3nc4cnccn4c3NC3CCCCC3)cc2OC)cc1	31	56	63*	62*	0	-13
Cc1nc2c(cc1N)nc(C)n2Cc1ccccc1	12	-14	12	-2	4	9
OC(c1ccc(F)cc1)c1nc(-c2cncnc2)cs1 (stereo not drawn)	5	-20	-2	3	.	.
CCCCCCN1C[C@@H](n2cc(-c3ccc(F)cc3)nn2)[C@H](O)C[C@@H]1c1ccc(Cl)cc1	41	?	69*	44	.	7
Cc1cc2c(cc1C)CSC(c1c(O)ccc3ccccc13)SC2	49	64	62*	75*	-1	5
COc1ccccc1N1CCN(Cc2ccc(O)c3ncccc23)CC1	2	88*	34	8	88*	73*
CN(Cc1ccccc1)c1ncnc(N)c1[N+](=O)[O-]	27	17	-5	34	-25	8
COc1ccc(C(=O)/C(=C/c2cccs2)c2nc3ccccc3o2)cc1	52*	-29	-201	51*	-4	-12
COC(=O)C1=NNC(C(=O)OC)C1c1ccccc1 (stereo not drawn)	-12	2	12	17	2	84*
N/C(=N\S(=O)(=O)c1cc(C(F)(F)F)cc(C(F)(F)F)c1)c1ccncc1	4	3	13	-9	-3	3

Bioassay records deposited in PubChem BioAssay by several laboratories.
